These results are taken from PubChem BioAssay (Tox21).

Unmarked numbers belong to inactive results. Inconclusive results are not listed. Calls of active or inactive are those of the source. Unless noted, calls follow the shape of the dose curve; as a rule, active = well fitted curve in the direction sought with a large enough effect in the repeat runs; inconclusive = weak or mixed curves; inactive = no such curve, though single readings can be large; an effect the other way counts as inactive or inconclusive.

Test [1] is described as follows: A CellTox Green Cytotoxicity Assay to monitor cytotoxicity in HEK293 cells - 16 hour (AID 1224888). Also: nearly all actives have a fitted effect of over 35% in size. Also: potency is read from the fitted curve at half-maximal effect. In a few lines:
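HEK293 cells, 600/well, were preincubated 5 hours and then exposed to compounds at 37 C for up to 40 hours. A cell-impermeant cyanine dye staining dead-cell DNA was read by fluorescence at 0, 8, 16, 24, 32 and 40 h time points.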

Test [2] is described as follows: qHTS RealTime-Glo MT Cell Viability Assay in HepG2 cells - 0 hour (AID 1224889). Also: nearly all actives have a fitted effect of over 50% in size. Also: potency is read from the fitted curve at half-maximal effect. In a few lines: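 Luminescence read-out: viable HepG2 cells reduce a prosubstrate to a NanoLuc substrate, giving a signal proportional to live cell number. Reads taken at 0, 8, 16, 24, 32 and 40 h of compound exposure at 37 C.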
A general note: In qHTS, concentration-response curves come from the screen itself.

Test [3] is described as follows: A CellTox Green Cytotoxicity Assay to monitor cytotoxicity in HepG2 cells - 8 hour (AID 1224890). Also: nearly all actives have a fitted effect of over 45% in size. Also: potency is read from the fitted curve at half-maximal effect. In a few lines:
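HepG2 cells, 600/well, preincubated 5 h with CellTox Green dye, then exposed to Tox21 compounds in DMSO at 37 C for up to 40 h. Dead-cell DNA fluorescence read at the indicated time point.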

A short description of test [4]: qHTS assay to identify small molecule antagonists of the estrogen receptor alpha (ER-alpha) signaling pathway using the BG1 cell line in the presence of 0.1 nM 17-beta-estradiol - cell viability counter screen (AID 1259241). Also: nearly all actives have a fitted effect of over 40% in size. In a few lines: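 CellTiter-Fluor read (30 min, 37C) on ER-alpha/ERE-luc VM7Luc4E2 cells; 22 hr compound treatment; agonist 0.1 nM E2 final; same-well multiplex.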

Test [5] in a line: qHTS assay to identify small molecule antagonists of the androgen receptor (AR) signaling pathway using the MDA cell line in the presence of 0.5 nM R1881 - cell viability counter screen (AID 1259242). Also: nearly all actives have a fitted effect of over 45% in size. In a few lines:
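MDA-kb2 cells (MMTV-luciferase, AR/GR responsive) were treated with compounds plus 0.5 nM R1881 (final) for 16 hr at 37C, 0% CO2. Viability was then read in the same wells as live-cell protease fluorescence (CellTiter-Fluor, 30 min).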

Test [6] addresses Androgen receptor (Homo sapiens) (UniProt P10275). The experiment in a line: qHTS assay to identify small molecule antagonists of the androgen receptor (AR) signaling pathway using the MDA cell line in the presence of 0.5 nM R1881 (AID 1259243). Also: nearly all actives have a fitted effect of over 50% in size. Also: potency is read from the fitted curve at half-maximal effect. In a few lines:
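MDA-kb2 cells (MMTV-luciferase, responsive to AR and GR) at 3,000/well, rested 5 h at 37C, 0% CO2, then given compounds plus 0.5 nM R1881 (final) for 16 hr. Luciferase read with ONE-Glo after 30 min at room temperature.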

Test [7] is described as follows: qHTS assay to identify small molecule HDAC inhibitors (AID 1259364). Also: top concentration of the series differs between compounds; nearly all actives have a fitted effect of over 45% in size. In a few lines:
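Wild-type HCT-116 cells, plated overnight at 37 C, exposed to compounds 2 hr at 37 C; luminogenic HDAC-Glo substrate then added 30 min at room temperature. Luminescence reports relative endogenous class I/II HDAC activity.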

The nature of test [8]: qHTS assay to identify small molecule agonists of the sonic hedgehog signaling (Shh) pathway - cell viability counter screen (AID 1259366). Also: nearly all actives have a fitted effect of over 50% in size. Also: potency is read from the fitted curve at half-maximal effect. In a few lines:
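Fluorescence from CellTiter-Fluor reports live cells in this counter screen. NIH/3T3-derived Gli1-Luc reporter cells receive test compounds for 24hr at 37C; reagent goes in at 23hr.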

Test [9] in a line: qHTS assay to identify small molecule antagonists of the sonic hedgehog signaling (Shh) pathway - cell viability counter screen (AID 1259367). Also: nearly all actives have a fitted effect of over 55% in size. In a few lines: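 Cells: 3T3 Gli1-Luc, 2,000/well, 4 hr pre-incubation. Compounds in DMSO, then conditioned medium. Incubation 24 hr, 37C, 5% CO2. CellTiter-Fluor at 23 hr, 1 hr, fluorescence.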
The nature of test [10]: qHTS assay to identify small molecule agonists of the sonic hedgehog signaling (Shh) pathway (AID 1259368; calls by dose curve;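 also: NIH/3T3-derived 3T3Gli1-Luc cells carrying a stable Gli1-driven firefly luciferase reporter; series mostly up to about 92 µM; nearly all actives have a fitted effect of over 15% in size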). In a few lines: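 NIH/3T3-derived 3T3Gli1-Luc cells with stably integrated Gli1-driven firefly luciferase, 2,000 cells/well, compounds added after 4 hr. Incubated 24 hr at 37C, 5% CO2; luminescence read after 30 min with luciferase reagent at room temperature.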
Test [11] in a line: qHTS assay to identify small molecule antagonists of the sonic hedgehog signaling (Shh) pathway (AID 1259369; calls by dose curve; also: nearly all actives have a fitted effect of over 45% in size; also: potency is read from the fitted curve at half-maximal effect). In a few lines:
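NIH/3T3-derived Gli1-Luc reporter cells plated 4 h, dosed with compound, then stimulated with conditioned medium for 24 h at 37 C. Firefly luciferase luminescence read after 30 min with detection reagent at room temperature.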

For test [12], the target named is Estrogen receptor beta (Homo sapiens) (UniProt Q92731). The experiment in a line: qHTS assay to identify small molecule agonists of the estrogen receptor beta (ER-beta) signaling pathway (AID 1259377; active = well fitted activation curve with a large enough effect in the signal ratio in the repeat runs, not every such curve was filed as active; the % refers to the signal ratio). In a few lines: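 Screening used GripTite ER-beta-UAS-bla cells held in 2% charcoal-stripped FBS medium. After overnight (16 hr) compound incubation at 37C, beta-lactamase activity was detected with a FRET substrate by fluorescence.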
Chain of Estrogen receptor beta (Homo sapiens) (Q92731 whole entry, looked up): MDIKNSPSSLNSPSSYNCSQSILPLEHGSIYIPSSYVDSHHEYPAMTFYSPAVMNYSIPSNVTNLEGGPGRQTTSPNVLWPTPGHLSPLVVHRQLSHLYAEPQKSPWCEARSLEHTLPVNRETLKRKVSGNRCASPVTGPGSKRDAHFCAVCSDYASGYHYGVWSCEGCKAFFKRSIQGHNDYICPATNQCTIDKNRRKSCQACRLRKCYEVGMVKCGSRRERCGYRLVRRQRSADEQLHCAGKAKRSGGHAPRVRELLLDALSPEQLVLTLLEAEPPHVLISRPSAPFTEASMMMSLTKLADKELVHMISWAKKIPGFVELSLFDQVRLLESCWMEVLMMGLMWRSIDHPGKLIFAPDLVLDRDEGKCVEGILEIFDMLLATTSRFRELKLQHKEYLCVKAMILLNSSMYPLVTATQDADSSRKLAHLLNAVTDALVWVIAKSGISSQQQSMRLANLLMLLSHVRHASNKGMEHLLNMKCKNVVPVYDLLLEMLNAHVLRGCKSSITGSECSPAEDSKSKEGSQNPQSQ

The target is the same in test [13]. The experiment in a line: qHTS assay to identify small molecule antagonists of the estrogen receptor beta (ER-beta) signaling pathway (AID 1259378; active = well fitted inhibition curve with a large enough effect in the signal ratio in the repeat runs, not every such curve was filed as active; the % refers to the signal ratio; also: potency is read from the fitted curve at half-maximal effect). In a few lines: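 Antagonist mode: compounds added to beta-lactamase reporter HEK293T ER-beta-UAS cells stimulated with E2 (1nM final), 16 hr at 37C. LiveBLAzer B/G FRET substrate, 2 hours room temperature, fluorescence read-out.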

A short description of test [14]: qHTS assay to identify small molecule agonists of the androgen receptor (AR) signaling pathway in the presence of an antagonist - cell viability counter screen (AID 1259379). Also: nearly all actives have a fitted effect of over 25% in size. Also: potency is read from the fitted curve at half-maximal effect. In a few lines:
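MDA-kb2 cells (MMTV-luciferase, AR/GR), 3,000/well, 5 h attachment, then 3.0 µM nilutamide (final) and compounds at 15 concentrations. Viability by CellTiter-Fluor fluorescence after 16 h at 37 °C, 0% CO2, in the reporter wells.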

Test [15] in a line: qHTS assay to identify small molecule agonists of the estrogen receptor beta (ER-beta) signaling pathway - cell viability counter screen (AID 1259380). Also: nearly all actives have a fitted effect of over 30% in size. Also: potency is read from the fitted curve at half-maximal effect. In a few lines: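 ER-beta-UAS-bla HEK293T cells in medium with 2% charcoal-stripped FBS, pre-incubated 6 hr, then treated 16 hr at 37C. Cytotoxicity read in the same wells by CellTiter-Glo luminescence after 30 min at room temperature.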

Test [16] has as its target Androgen receptor (Homo sapiens) (UniProt P10275). In words: qHTS assay to identify small molecule agonists of the androgen receptor (AR) signaling pathway in the presence of an antagonist (AID 1259381; calls by dose curve; also: nearly all actives have a fitted effect of over 15% in size). In a few lines: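 MDA-kb2 cells carrying MMTV-luciferase (AR/GR responsive), 3,000 cells/well, co-treated with 3.0 uM nilutamide final. Compounds at 15 concentrations, 16 hr at 37C without CO2. Luciferase luminescence read after 30 min with ONE-Glo.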

A short description of test [17]: qHTS RealTime-Glo MT Cell Viability Assay in HEK293 cells - 8 hour (AID 1224887). Also: nearly all actives have a fitted effect of over 50% in size. Also: potency is read from the fitted curve at half-maximal effect. In a few lines: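 600 cells/well were plated with the nonlytic NanoLuc/prosubstrate reagent, pre-incubated 5 h, then given 23 nL of compound in DMSO. Incubation at 37 C for 40 h, with luminescence from viable-cell-reduced substrate read repeatedly from 0 h.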
A short description of test [18]: qHTS assay to identify small molecule HDAC inhibitors - cell viability counter screen (AID 1259365). Also: nearly all actives have a fitted effect of over 50% in size. Also: potency is read from the fitted curve at half-maximal effect. In a few lines:
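To flag cytotoxic hits, 1,500 wild-type HCT-116 cells per well, plated the day before, receive test compounds for 2hr at 37 C before CellTiter-Glo reagent and a luminescence read.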

The nature of test [19]: qHTS assay to identify small molecule phospholipidosis (PLD) inducers (AID 1259344; active = well fitted curve in the direction sought with a large enough effect; an effect the other way counts as inactive or inconclusive). In a few lines:
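Phospholipidosis is scored by imaging LipidTOX-stained pits in HepG2 cells exposed to compound for 24 h at 37 C; pit counts and integrated intensities per well and per cell serve as outputs.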

Test [20] deals with Estrogen receptor (Homo sapiens) (UniProt P03372). In words: qHTS assay to identify small molecule antagonists of the estrogen receptor alpha (ER-alpha) signaling pathway using the BG1 cell line in the presence of 0.1 nM 17-beta-estradiol (AID 1259244). Also: nearly all actives have a fitted effect of over 50% in size. In a few lines: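 VM7Luc4E2 cells (endogenous full-length ER-alpha, 4×ERE-luciferase), kept 5 days in phenol red-free, charcoal-stripped FBS medium; 4,000 cells/well. Compounds added with 0.1 nM (final) 17beta-estradiol, 22 hr at 37C; luminescence read with ONE-Glo after 30 min.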
Chain of Estrogen receptor (Homo sapiens) (P03372 whole entry, looked up): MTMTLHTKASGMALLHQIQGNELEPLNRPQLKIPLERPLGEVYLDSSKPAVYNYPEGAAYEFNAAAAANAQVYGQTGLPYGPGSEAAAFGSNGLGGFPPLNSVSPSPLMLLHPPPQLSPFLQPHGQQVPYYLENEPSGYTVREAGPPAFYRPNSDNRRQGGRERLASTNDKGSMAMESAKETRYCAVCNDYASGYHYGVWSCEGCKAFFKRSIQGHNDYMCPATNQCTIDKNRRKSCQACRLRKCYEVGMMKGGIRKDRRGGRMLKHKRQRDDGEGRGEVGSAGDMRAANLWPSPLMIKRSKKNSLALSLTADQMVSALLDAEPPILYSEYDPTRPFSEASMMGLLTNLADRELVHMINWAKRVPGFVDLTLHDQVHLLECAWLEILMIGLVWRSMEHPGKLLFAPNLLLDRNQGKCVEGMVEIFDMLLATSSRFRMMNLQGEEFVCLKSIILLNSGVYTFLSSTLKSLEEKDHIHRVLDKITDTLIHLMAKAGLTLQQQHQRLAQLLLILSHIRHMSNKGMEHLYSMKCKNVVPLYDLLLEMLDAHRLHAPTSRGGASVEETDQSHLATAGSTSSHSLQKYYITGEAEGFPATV

Chain of Androgen receptor (Homo sapiens) (P10275 whole entry, looked up): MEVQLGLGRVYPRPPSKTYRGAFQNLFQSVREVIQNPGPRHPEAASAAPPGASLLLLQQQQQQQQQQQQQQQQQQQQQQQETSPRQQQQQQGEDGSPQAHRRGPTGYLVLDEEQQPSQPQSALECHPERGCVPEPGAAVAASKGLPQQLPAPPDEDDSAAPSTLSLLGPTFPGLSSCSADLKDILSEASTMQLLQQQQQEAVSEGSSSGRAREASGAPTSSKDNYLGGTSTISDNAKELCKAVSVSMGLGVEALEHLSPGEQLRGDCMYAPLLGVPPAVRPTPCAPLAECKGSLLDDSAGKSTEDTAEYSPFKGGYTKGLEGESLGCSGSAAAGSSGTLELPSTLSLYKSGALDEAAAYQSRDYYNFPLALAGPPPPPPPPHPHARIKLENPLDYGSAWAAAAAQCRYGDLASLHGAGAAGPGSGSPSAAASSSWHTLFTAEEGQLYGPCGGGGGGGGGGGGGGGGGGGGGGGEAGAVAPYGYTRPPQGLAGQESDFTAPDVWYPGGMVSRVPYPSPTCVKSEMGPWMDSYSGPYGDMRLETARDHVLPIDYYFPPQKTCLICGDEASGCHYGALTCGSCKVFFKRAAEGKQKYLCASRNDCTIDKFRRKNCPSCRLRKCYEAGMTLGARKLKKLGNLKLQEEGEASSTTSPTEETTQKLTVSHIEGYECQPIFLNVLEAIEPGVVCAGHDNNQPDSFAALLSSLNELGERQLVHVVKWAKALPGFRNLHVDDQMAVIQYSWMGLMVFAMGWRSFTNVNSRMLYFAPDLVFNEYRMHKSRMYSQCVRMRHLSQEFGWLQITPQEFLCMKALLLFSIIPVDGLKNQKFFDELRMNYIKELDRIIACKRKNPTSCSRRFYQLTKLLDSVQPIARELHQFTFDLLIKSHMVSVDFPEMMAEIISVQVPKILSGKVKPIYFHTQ

As to `C=COCCCC`, the Potency entry in test [1], in test [2], in [3], in test [4], in test [5] and in test [6] was “inactive” each time. Besides, the Potency result in test [7], in test [8], in test [9], in test [10], in [11] and in test [13] was “inactive” in each case. Further, the Potency result in test [14], in [15] and in test [16] was “inactive” throughout. Moreover, in test [12], the outcome was inactive.
For the compound `CN(C[C@@H](CC[N+]12CCC(C3CCCCC3)(CC1)CC2)c1ccc(Cl)c(Cl)c1)C(=O)c1cc(C(F)(F)F)cc(C(F)(F)F)c1`, the Potency in [17] is 3.47 µM (active); in test [1], 24.5 µM (active); in [3] it was 38.9 µM (active); in test [6], 68.6 µM (active); in test [18], 12.2 µM (active); in test [15] it was 30.6 µM (active). In addition, the Potency result in [7], in test [9], in test [10], in test [11] and in test [16] was “inactive” throughout.
Turning to `C=C1C(CCl)(CCl)C2(Cl)C(Cl)C(Cl)C1(Cl)C2(Cl)Cl` (stereo not drawn), the Potency in [17] was 43.1 µM (active); in test [6], 48 µM (active); in test [13], 27 µM (active); in test [15], 48 µM (active). Moreover, the Potency result in test [2], in [3], in test [4], in [5], in test [19] and in test [7] was “inactive” in each case. The Potency result in test [18], in test [9], in test [10] and in [16] was “inactive” each time.
As for `Cc1cc(F)ccc1-c1cc(N2CC[C@@H](O)[C@H]2CO)ncc1N(C)C(=O)C(C)(C)c1cc(C(F)(F)F)cc(C(F)(F)F)c1`, the Potency in [17] is 34.1 µM (active); in [2] it was 1.71 µM (active); in test [6], 38 µM (active); in test [8] it was 42.6 µM (active); in [13], 19 µM (active); in test [14], 53.6 µM (active). Besides, the Potency entry in test [4], in [5], in [7], in test [18], in test [10] and in test [16] was “inactive” in each case.
Take `COc1cc(OC)nc(NC(=O)NS(=O)(=O)Nc2ccccc2C(=O)N(C)C)n1`: the Potency entry in test [17], in [1], in test [3], in [4], in [5] and in test [7] was “inactive” each time. The Potency result in [18], in [8], in test [9], in [10], in test [13] and in [14] was “inactive” each time. The Potency entry in test [15] was “inactive”. The result in test [12] was inactive.
On to `C1CCSC1`, for which the Potency result in test [1], in test [2], in test [3], in test [4], in test [5] and in test [20] was “inactive” throughout. Also, the Potency result in test [7], in test [18], in test [8], in test [9], in test [10] and in [11] was “inactive” in each case. The Potency entry in test [14] is “inactive”.
Take `Cc1c(Cl)c(=O)oc2cc(O)ccc12`: the Potency in [17] is 43.6 µM (active); in [11] it was 34.4 µM (active). The Potency entry in test [1], in test [3], in test [7], in [18] and in test [10] was “inactive” in each case.
Turning to `CC(C)(C)c1cc(CCC(=O)OCCSCCOC(=O)CCc2cc(C(C)(C)C)c(O)c(C(C)(C)C)c2)cc(C(C)(C)C)c1O`, the Potency result in test [17], in [1], in [3], in test [5], in test [6] and in test [20] was “inactive” in each case. Besides, the Potency result in [7], in [8], in test [9], in test [10], in [11] and in test [13] was “inactive” throughout. Besides, the Potency entry in [14], in test [15] and in test [16] was “inactive” in each case. In test [12], the result was inactive.
